These entries were drawn from the full list.
aSyn 5UTR act – Activators via SNCA 5'UTR binding, MLPCN | alpha-synuclein 5'UTR reporter, activators screen | activity score, % (tested at 7.5 µM), hits read low | actives 7.1% (n = 300,000) | AID 1814, 2009; in the data active = activity score below about -60%
An asterisk follows results filed as active.

SMILES	aSyn 5UTR act
O=C(Nc1cccc(O)c1)c1ccc(NC(=O)c2cccs2)cc1	-68.4*
Cc1sc2c(c1C)C(=O)NC(c1ccccc1F)N2 (stereo not given)	-114.7*
COc1ccc(-n2c(SC(C)C(=O)Nc3ncc(Cl)cc3Cl)nc3ccccc32)cc1 (stereo not given)	76.6
CC(=O)Nc1ccc(-c2csc(N/N=C(/C)c3ccccc3)n2)cc1	-101.8*
Cc1ccc(C(=O)Nc2ccc(F)cc2)o1	-73.2*
NS(=O)(=O)c1cccc(NC(=O)/C=C/c2cccs2)c1	-101.2*
Cc1ccc(SCc2cc(=O)n3ccsc3n2)c(C)c1	-78.9*
O=C(C1=C(O)C(=O)N(c2ncccn2)C1c1ccc(Cl)c(Cl)c1)c1ccco1 (stereo not given)	-81.4*
Cc1cccc(Nc2nc3ccccc3s2)c1C	-180.9*
Cn1c(NCc2ccc(Cl)cc2)nc2ccccc21	-100.3*
C/C(=N\OCc1ccc(C#N)cc1)c1ccccc1	-119.8*
Nc1[nH]n(-c2ccccc2)c(=O)c1N=Nc1ccc2c(c1)OCO2	-204.6*
Cc1ccc(-n2ncc3c(N4CCCC4)ncnc32)c(C)c1	-114.5*
C/C(=N\Nc1nc2ccccc2[nH]1)c1cc2ccccc2o1	-137.8*
CCC(=O)c1ccc(SC(=O)N(C)C)cc1O	-67.6*
CC(C)(C)NC(=O)CCCSc1nc2ccccc2s1	-133.0*
CCOc1ccc(-c2cn(-c3ccc(OC)cc3)c(SC)n2)cc1	-146.5*
CCN(C(=O)COC(=O)c1cc(-c2ccc3cc(OC)ccc3c2)nc2ccccc12)C1CCS(=O)(=O)C1 (stereo not given)	67.5
CCOc1ccc(C(=O)Nc2c(C(N)=O)oc3ccccc23)cc1	-115.5*
Cc1ccc(-c2csc(NC(=O)c3ccc(-c4ccccc4)cc3)n2)o1	-122.1*
O=C(O)c1ccc(-c2nnc(-c3ccccc3)o2)cc1	-78.1*
O=C(CCNc1ccccc1)c1ccc2c(c1)OCO2	-193.1*
Cc1cccc(NC(=O)c2oc3c(c2C)C(=O)CC(C)(C)C3)n1	-82.7*
Cc1c(CCC(=O)N2CCC[C@H]2C(=O)O)c(=O)oc2cc3oc4c(c3cc12)CCCC4	76.9
COc1cccc([C@@H]2Oc3ccc(OC)cc3C(=O)[C@H]2O)c1	-138.4*
SMILES	aSyn 5UTR act
CCOc1ccc(-c2cc(C(=O)N/N=C(\C)c3cccnc3)c3ccccc3n2)cc1	-91.7*
CCOC(=O)N1CCN(S(=O)(=O)c2ccc(C(=O)NNc3nc4cc(C)cc(C)c4s3)cc2)CC1	66.0
C/C(=N\NC(=O)c1ccoc1C)c1cccnc1	-117.3*
Cc1nn(CCOc2ccccc2)c(=O)n1-c1ccc(F)cc1	-64.6*
COc1ccccc1-c1nnc(Nc2nc3c(OC)cccc3s2)o1	81.5
O=C(/C=C/c1ccco1)Nc1cccc2cccnc12	-167.8*
O=C(NC(=S)Nc1nc2ccc(F)cc2s1)c1ccco1	-170.7*
Oc1ccc(-c2csc(Nc3ccccn3)n2)cc1	-163.2*
Cn1nc(-c2ccccc2)nc1-c1ccccc1	-65.5*
COc1cc(-c2noc(-c3cccs3)n2)cc(OC)c1OC	-94.6*
Cc1ccc(OC/C(=N\O)C(C)(C)C)c([N+](=O)[O-])c1	-77.1*
O=C(/C=C/c1ccc2c(c1)OCO2)Nc1nncs1	-115.1*
S=C(NCCc1cccc(Cl)c1)NC1CCCCC1	-118.5*
CCOC(=O)c1sc(NC(=O)c2cc3c(s2)CCC(C)C3)nc1C (stereo not given)	-101.5*
O=C(/C=C/Nc1ccc(Nc2ccccc2)cc1)c1cccs1	-170.1*
CC(C)Oc1ccc(C(=O)Nc2ncn[nH]2)cc1	-65.0*
CCCS(=O)(=O)c1nc(S(=O)(=O)c2ccc(C)cc2)c(N2CCN(CCO)CC2)s1	-97.8*
Nn1c(-c2cccs2)nc2sc3c(c2c1=O)CCCC3	-149.2*
Cc1cc(/C=N/n2cnnc2)c(C)n1-c1ccc(OCc2ccc(F)cc2)cc1	-73.4*
O=c1cc(-c2ccccc2F)oc2ccccc12	-111.1*
CSc1ccc(/C=C/C(=O)NC(=O)c2ccccc2O)cc1	-118.7*
CCOC(=O)c1cnn(-c2cc(Oc3ccccc3C)ncn2)c1N	-88.4*
N#C/C(C(=O)Oc1ccccc1)=C1\C=CC=CN1	-79.9*
Cc1cc(C(=O)Nc2ccc(N3CCOCC3)c(Cl)c2)c(C)o1	-179.6*
COc1ccc(C(=O)/C=C/c2ccc(C)cc2)c(OC(=O)c2ccc([N+](=O)[O-])cc2)c1	-87.0*
SMILES	aSyn 5UTR act
COc1ccc(NC(=O)c2ccc3ccccc3n2)cc1S(=O)(=O)N1CCCCC1	-122.2*
CC(C)c1ccc(N(C(=O)c2ccco2)C(C(=O)NC2CCCC2)c2ccncc2)cc1 (stereo not given)	-149.5*
CCCCCOc1ccc(NC(=O)C(=O)NCCCn2ccnc2)cc1	62.6
COc1cccc(/C=N/NC(=O)c2cccc(N3CCCC3=O)c2)c1	-104.7*
COc1ccccc1N1CCN(C2=Nc3cccc4cccc2c34)CC1	-181.4*
CC(=O)c1cccc(Nc2nc(-c3ccccc3)cs2)c1	-144.9*
c1ccc(C2CSc3ccccc3N2)cc1 (stereo not given)	-196.2*
CCOc1ccc(NC(=S)NC(=O)c2ccco2)cc1	-250.2*
CC(C)c1ccc(/C=C2\SC(=O)N(CC(=O)NC3C=CS(=O)(=O)C3)C2=O)cc1 (stereo not given)	-69.0*
CCOC(=O)c1ccc(N2Cc3ccccc3C2)cc1O	-121.7*
Cc1cccc(NC(=O)c2cc3ccccc3c(=O)o2)n1	-190.7*
Cc1ccc(CNc2ccc3c(c2)ncn3C)cc1	-169.7*

Screens deposited in PubChem by Broad Institute.
